From PubChem BioAssay AID1159580 (chemical genetic matrix, 2015)
The whole screen tested about 5,500 compounds, of which about 2,000 (36%) were called active. About 18% were inconclusive and are not listed. Cut-off read from the data, not from the text of the source: active = normalized growth mostly below about 0.91 (no sharp cut-off); inconclusive = no clear call, values can overlap the other calls; inactive = mostly above about 0.92. The list shows a part of the results.

Assay: chemical genetic growth profiling, strain panel (AID 1159580);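 note: tested at 20 µM; growth read once vehicle control cultures reached saturation at 30 °C; 1 = growth at the plate median or of vehicle wells; lower values mean less growth of the strain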
Conditions: growth OD

Measured: normalized growth

COc1ccc(OC)c(C(O)C(C)N)c1 (stereo unspecified)
inactive: S. cerevisiae deletion strains, locus YJR066W, strain TOR1, hits give low values 0.991 | S. cerevisiae deletion strains, locus YJR075W, strain HOC1, hits give low values 0.999 | S. cerevisiae deletion strains, locus YKL009W, strain mrt4, hits give low values 0.995 | S. cerevisiae deletion strains, locus YKL068W, hits give low values 0.997 | S. cerevisiae deletion strains, locus YKL085W, strain MDH1 (second series), hits give low values 1 | S. cerevisiae deletion strains, locus YKL085W, strain MDH1, hits give low values 1 | S. cerevisiae deletion strains, locus YKL160W, strain elf1, hits give low values 0.983 | S. cerevisiae deletion strains, locus YKL190W, strain CNB1, hits give low values 1.02 | S. cerevisiae deletion strains, locus YKR001C, strain vps1, hits give low values 1 | S. cerevisiae deletion strains, locus YKR026C, strain gcn3, hits give low values 0.994 | S. cerevisiae deletion strains, locus YKR091W, strain srl3, hits give low values 0.989 | S. cerevisiae deletion strains, locus YLL001W, strain dnm1, hits give low values 0.972 | S. cerevisiae deletion strains, locus YLL026W, hits give low values 0.99 | S. cerevisiae deletion strains, locus YLL041C, strain sdh2, hits give low values 1 | S. cerevisiae deletion strains, locus YLR027C, strain aat2, hits give low values 0.987 | S. cerevisiae deletion strains, locus YLR039C, strain RIC1, hits give low values 1.07 | S. cerevisiae deletion strains, locus YLR058C, strain SHM2, hits give low values 1.01 | S. cerevisiae deletion strains, locus YLR102C, strain apc9, hits give low values 0.992 | S. cerevisiae deletion strains, locus YLR113W, strain HOG1, hits give low values 1.08 | S. cerevisiae deletion strains, locus YLR221C, strain rsa3, hits give low values 0.994 | S. cerevisiae deletion strains, locus YLR258W, strain gsy2, hits give low values 1.01 | S. cerevisiae deletion strains, locus YLR262C, strain YPT6 (second series), hits give low values 0.999 | S. cerevisiae deletion strains, locus YLR262C, strain YPT6, hits give low values 1.08 | S. cerevisiae deletion strains, locus YLR268W, strain sec22, hits give low values 1 | S. cerevisiae deletion strains, locus YLR320W, strain mms22, hits give low values 0.989 | S. cerevisiae deletion strains, locus YLR330W, strain CHS5, hits give low values 1.01 | S. cerevisiae deletion strains, locus YLR342W, strain FKS1 (second series), hits give low values 1.01 | S. cerevisiae deletion strains, locus YLR342W, strain FKS1, hits give low values 0.976 | S. cerevisiae deletion strains, locus YLR357W, strain rsc2, hits give low values 0.971 | S. cerevisiae deletion strains, locus YLR370C, strain arc18, hits give low values 0.988 | S. cerevisiae deletion strains, locus YLR371W, strain rom2, hits give low values 0.989 | S. cerevisiae deletion strains, locus YLR384C, strain iki3, hits give low values 0.987 | S. cerevisiae deletion strains, locus YLR418C, strain cdc73, hits give low values 1.02 | S. cerevisiae deletion strains, locus YML016C, strain PPZ1, hits give low values 1.02 | S. cerevisiae deletion strains, locus YML032C, strain rad52, hits give low values 0.977 | S. cerevisiae deletion strains, locus YML120C, strain ndi1, hits give low values 0.997 | S. cerevisiae deletion strains, locus YML124C, strain tub3, hits give low values 0.993 | S. cerevisiae deletion strains, locus YMR078C, strain ctf18, hits give low values 0.987 | S. cerevisiae deletion strains, locus YMR125W, strain sto1, hits give low values 0.994 | S. cerevisiae deletion strains, locus YMR129W, hits give low values 0.978 | S. cerevisiae deletion strains, locus YMR205C, strain PFK2, hits give low values 1 | S. cerevisiae deletion strains, locus YMR223W, strain ubp8, hits give low values 0.996 | S. cerevisiae deletion strains, locus YMR231W, strain pep5, hits give low values 0.99 | S. cerevisiae deletion strains, locus YMR263W, strain SAP30, hits give low values 1.03 | S. cerevisiae deletion strains, locus YMR307W, strain GAS1, hits give low values 0.992 | S. cerevisiae deletion strains, locus YNL067W, strain RPL9B, hits give low values 1.02 | S. cerevisiae deletion strains, locus YNL071W, strain lat1, hits give low values 1 | S. cerevisiae deletion strains, locus YNL128W, strain TEP1, hits give low values 1.01 | S. cerevisiae deletion strains, locus YNL153C, strain GIM3, hits give low values 1.04 | S. cerevisiae deletion strains, locus YNL175C, strain NOP13, hits give low values 0.996 | S. cerevisiae deletion strains, locus YNL183C, strain NPR1, hits give low values 1.01 | S. cerevisiae deletion strains, locus YNL197C, strain WHI3, hits give low values 1.01 | S. cerevisiae deletion strains, locus YNL209W, strain ssb2, hits give low values 1 | S. cerevisiae deletion strains, locus YNL224C, strain SQS1, hits give low values 1.01 | S. cerevisiae deletion strains, locus YNL233W, strain BNI4, hits give low values 1.02 | S. cerevisiae deletion strains, locus YNL248C, strain rpa49, hits give low values 0.997 | S. cerevisiae deletion strains, locus YNL250W, strain rad50, hits give low values 0.978 | S. cerevisiae deletion strains, locus YNL271C, strain bni1, hits give low values 1 | S. cerevisiae deletion strains, locus YNL298W, strain CLA4, hits give low values 1 | S. cerevisiae deletion strains, locus YNL307C, strain MCK1, hits give low values 0.976 | S. cerevisiae deletion strains, locus YNL322C, strain KRE1 (second series), hits give low values 0.991 | S. cerevisiae deletion strains, locus YNL322C, strain KRE1, hits give low values 1.01 | S. cerevisiae deletion strains, locus YNR049C, strain mso1, hits give low values 0.99 | S. cerevisiae deletion strains, locus YNR052C, strain pop2, hits give low values 0.992 | S. cerevisiae deletion strains, locus YOL006C, strain TOP1, hits give low values 1.13 | S. cerevisiae deletion strains, locus YOL012C, strain htz1 1.17 | S. cerevisiae deletion strains, locus YOL147C, strain pex11, hits give low values 0.979 | S. cerevisiae deletion strains, locus YOR001W, strain rrp6, hits give low values 0.992 | S. cerevisiae deletion strains, locus YOR061W, strain CKA2, hits give low values 1.02 | S. cerevisiae deletion strains, locus YOR069W, strain VPS5, hits give low values 1.01 | S. cerevisiae deletion strains, locus YOR070C, strain gyp1, hits give low values 0.999 | S. cerevisiae deletion strains, locus YOR080W, strain dia2, hits give low values 0.99 | S. cerevisiae deletion strains, locus YOR083W, strain WHI5 (second series), hits give low values 1.01 | S. cerevisiae deletion strains, locus YOR083W, strain WHI5, hits give low values 0.961 | S. cerevisiae deletion strains, locus YOR106W, strain vam3, hits give low values 0.986 | S. cerevisiae deletion strains, locus YOR136W, strain idh2, hits give low values 0.982 | S. cerevisiae deletion strains, locus YOR144C, strain elg1, hits give low values 0.985 | S. cerevisiae deletion strains, locus YOR184W, strain ser1, hits give low values 0.978 | S. cerevisiae deletion strains, locus YOR231W, strain MKK1, hits give low values 1.07 | S. cerevisiae deletion strains, locus YOR265W, strain rbl2, hits give low values 0.997 | S. cerevisiae deletion strains, locus YOR270C, strain vph1, hits give low values 1.01 | S. cerevisiae deletion strains, locus YOR290C, strain snf2, hits give low values 1.01 | S. cerevisiae deletion strains, locus YOR316C, strain cot1, hits give low values 0.991 | S. cerevisiae deletion strains, locus YPL051W, strain arl3, hits give low values 0.991 | S. cerevisiae deletion strains, locus YPL055C, strain LGE1, hits give low values 1.06 | S. cerevisiae deletion strains, locus YPL078C, strain atp4, hits give low values 0.961 | S. cerevisiae deletion strains, locus YPL106C, strain sse1, hits give low values 1.01 | S. cerevisiae deletion strains, locus YPL240C, strain hsp82, hits give low values 0.991 | S. cerevisiae deletion strains, locus YPL241C, strain CIN2, hits give low values 1.01 | S. cerevisiae deletion strains, locus YPL256C, strain CLN2, hits give low values 1.06 | S. cerevisiae deletion strains, locus YPR119W, strain clb2, hits give low values 0.988 | S. cerevisiae deletion strains, locus YPR141C, strain kar3, hits give low values 0.984 | S. cerevisiae deletion strains, locus YPR163C, strain tif3, hits give low values 0.98 | S. cerevisiae deletion strains, locus YPR167C, strain met16, hits give low values 0.996 | S. cerevisiae deletion strains, strain wtn01, hits give low values 1.01 | S. cerevisiae strains, strain wild type, hits give low values 1.01
